Laboratory results published in the supplement of paper PMC6555819.

tested on: PPARg homodimer (NR concentration 180 nM); assay: PBM binding z-score (relative to random genomic background probes); higher = stronger binding; sequences stand for … in GC…GCGATTGACAGCGTAGAATGAAGG
Method in brief: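 Ligand-free nuclear receptor dimers were applied to custom Agilent 4×180K protein-binding microarrays whose double-stranded probes carried direct-repeat seeds, single-nucleotide variants, half-site ablations and random human genomic background sequences in 34-nt variable regions. Incubation lasted 1 h. Binding z-scores were computed against the random background probes from regression-normalized fluorescence.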

Row | Sequence | PBM binding z-score
1 | TATACAGGGTCAAAGGGCAGAGTACGAATGTCGA | 2.97
2 | CGTCCAAGGTCAAAGGTCAGGGAAGAGATGACGG | 3.19
3 | CAAACTAGGTCACCGGAAGGTCAAAGTTCGCATG | 7.21
4 | TAGCCTAGGTTATGCGGGCCAGTATAGTGTCGGC | -0.501
5 | CCTACTGGGCCAAAAAGGCCATTGATGCCGATAA | 0.287
6 | CGAACTAGGTCAAAGGCCAGTGAAAGGCGACGTA | 1.42
7 | ATCTCTAGGTTAAAGTTCAGTGAATCCCGAGGAT | 2.11
8 | CCGACTGGGGCAAAGGTTACGATACTCAGTACGA | 4
9 | ACTCGGAGGACAGAGGTCAGAGCTACGCCAGTGA | 1.89
10 | CAAACTAGGTCACAGAGGTCAAAGTTCGTGCGTA | 6.43
11 | CCAGACAGGTGAAAGGTCACTCAGTCTGGTACGC | 3.92
12 | CAATCTAGGTCACAGAGGTCAAAGTCCGTGCGTA | 7.14
13 | ACTAGCAGGTCAAGGGTCACTCAAGATTAGTCCG | 3.91
14 | CATACACGGTCAGCTAGGCCAGAGTAGGGACGGC | 0.0796
15 | GCTTCCGGGTCAAAGGTTATAGCATGAATAGAAT | 4.67
16 | TCAGATAGGTAAAGGTGAAAGTCGAACGATATGA | 1.31
17 | ATATGTAGGTCAGGGTCATTCAGAAAGTAGGGAA | 3.22
18 | CTAACTAGGTCACCGGAAGGTCAAAGTCCGCATG | 5.86
19 | CGTCCAAGGTCAGCAGGTGAGTGAAAGCGACGTG | 3.15
20 | TCTAGTAGGTCACGGAGGTCACACACGACGGGTA | 5.46

Row | Sequence | PBM binding z-score
21 | TCATATAGGTAATAAAGGTGAAAGTCGGCATCTA | 2.01
22 | CAAAATAGGTCAAGGTCAAAGTCGGTTTGTGCCA | 4.28
23 | CGTCCAAGGTCAGCAGGTCAGAGAAAGCGACGTG | 6.44
24 | CGTCCAAGGTCAAAGGTCACTGAAGAGATGACGG | 2.49
25 | TCTAGTTGGTCACGGAGGTCACACGCGACGGGTA | 3.12
26 | TCATATAGGTTAAAGGTGAAAGTCGGTGTGGTAA | 3.22
27 | CAAACTAGGTCACGAGGTCAAAGTCCGCTTCCCG | 3.45
28 | CCTACTGGGCCAAGGTCTTTGATCAGTCAAAGCA | 0.00705
29 | CGTCCAAGGTCAATGCTAGCTCAGTGAAAGCATT | 0.0664
30 | CCTAGTGGGCCAAAGGTCATTGATTCCAATGCTC | 7.49
31 | CCTGCTAGGTCAAGGGTCAGCTAAAGCAGCTCGC | 2.95
32 | AGTCAAATTTCACTAGGTAACGTAAGATTCAGCT | 0.334
33 | ACTCGGAGGGCAAAGGTCAGAGCTACGCCAGTGA | 5.97
34 | GATACAGGGTCAGCTAGAGGTCAGAGTATGGAAA | 6.51
35 | AGAATGGGGTTAAGATCAGGGAAACAGAATACAT | 2.18
36 | TCATATAGGTAATCAGGTGAAAGTCCGTAAGTTA | 1.32
37 | CGTCCAAGGTCAAGGTCACTGAAAGAGACTCGAA | 3.85
38 | CGTCCAAGCTCAGCAGGTCAGTGAAAGCGACGTG | -0.131
39 | CGAACTAGGTCAAAGGACACTGAAAGGCGACGTA | 3.64
